Compound activity (PubChem BioAssay)
Sm TGR inh: qHTS Assay for the Inhibitors of Schistosoma Mansoni Peroxiredoxins; Schistosoma mansoni thioredoxin glutathione reductase (TGR), Q962Y6; Potency, µM (top dose mostly 114 µM), most hits filed as inhibitors; purified TGR, DTNB reduction, TNB absorbance 405 nm; hit rate 3% among 360,000; also: nearly all actives have a fitted effect of over 60% in size
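First, TGR (20 nM dispensed) and NADPH were mixed with compound. Second, a 15 min room-temperature incubation followed. Third, further NADPH and then DTNB were added to start the reaction. Finally, TNB absorbance was monitored kinetically.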
FMDV inh: High Throughput Screening for Foot and Mouth Disease Virus Antivirals | FMDV antiviral cell-based qHTS | hit rate 1.2% among 410,000 | Potency, µM (series often up to 57.9 µM), most hits filed as inhibitors; calls by dose curve; tested in HEK293T cells; also: read-out not given here; nearly all actives have a fitted effect of over 45% in size
AmpC inh detg: qHTS Inhibitors of AmpC Beta-Lactamase (assay with detergent) | P00811 | AmpC hydrolysis of nitrocefin, absorbance 480 nm, 0.01% Triton | Potency, µM (series often up to 114 µM), actives largely listed as inhibitors | hit rate 0.041% among 370,000; also: nearly all actives have a fitted effect of over 25% in size
Target sequence (P00811 whole entry, looked up): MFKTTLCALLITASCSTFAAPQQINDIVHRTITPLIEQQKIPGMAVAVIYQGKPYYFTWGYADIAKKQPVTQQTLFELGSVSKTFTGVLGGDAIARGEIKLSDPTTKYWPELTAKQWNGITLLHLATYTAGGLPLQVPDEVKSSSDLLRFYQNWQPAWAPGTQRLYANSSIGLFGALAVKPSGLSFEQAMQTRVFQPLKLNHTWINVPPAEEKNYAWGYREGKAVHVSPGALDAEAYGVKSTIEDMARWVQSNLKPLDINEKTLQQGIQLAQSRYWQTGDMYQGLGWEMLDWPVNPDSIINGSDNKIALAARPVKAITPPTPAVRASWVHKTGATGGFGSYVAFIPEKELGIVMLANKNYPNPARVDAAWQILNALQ
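AmpC (5.3 nM in the dispensed reagent) in 20 mM phosphate pH 7.0 with 0.01% (detergent screen) or 0.0001% Triton X-100 was preincubated with compounds for 15 min at room temperature. Nitrocefin was then added from an 800 uM solution, and hydrolysis was followed at 480 nm.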
AmpC inh no detg: qHTS Inhibitors of AmpC Beta-Lactamase (assay without detergent) | P00811 | AmpC nitrocefin hydrolysis, absorbance 480 nm, 0.0001% Triton | Potency, µM (titrated, usually from 57.1 µM), most hits filed as inhibitors | hit rate 0.52% among 330,000; also: nearly all actives have a fitted effect of over 20% in size
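AmpC (5.3 nM in the dispensed reagent) in 20 mM phosphate pH 7.0 with 0.01% (detergent screen) or 0.0001% Triton X-100 was preincubated with compounds for 15 min at room temperature. Nitrocefin was then added from an 800 uM solution, and hydrolysis was followed at 480 nm.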
AMA1 RON2 block: qHTS for Inhibitors of AMA1-RON; Towards Development of Antimalarial Drug Lead: Primary Screen | Plasmodium falciparum AMA1 (3D7) - RON2 peptide interaction | AlphaScreen AMA1-biotinylated RON2 peptide binding | Potency, µM (titrated, usually from 58.2 µM), actives largely listed as inhibitors | hit rate 0.2% among 360,000; also: nearly all actives have a fitted effect of over 45% in size
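AMA1 (3D7) with his tag at 25 nM final met compounds first, then biotinylated RON2 peptide at 25 nM; detection used donor plus acceptor beads, 10 µg/mL apiece, read by AlphaScreen after 30 min at room temperature.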
Large screens that a line does not name were inactive. Most compounds without a hit are left out; they make up all but 4.1% or so of the library. Unless noted, calls follow the shape of the dose curve; as a rule, active = well fitted curve in the direction sought with a large enough effect; inconclusive = small, poorly fitted or top-dose-only effect, or another doubt; inactive = no such curve, though single readings can be large; an effect the other way counts as inactive or inconclusive.

COc1cc2cnc(-c3ccccc3)c(-c3ccc([N+](=O)[O-])cc3)c2cc1OC	none
CN(CC1CCOCC1)C(=O)CC1C(=O)NCCN1Cc1cccc(C(F)(F)F)c1 (centres undefined)	Sm TGR inh 44.7µM, AmpC inh detg inconclusive
COc1ccc(-c2cc(CNC(=O)CCl)on2)cc1	Sm TGR inh 35µM, FMDV inh inconclusive, AmpC inh detg inconclusive
CC(=O)c1cccc(NC(=O)C2CCN(S(=O)(=O)c3ccc4c(c3)CCCN4C(C)=O)CC2)c1	none (no result: AmpC inh no detg, AMA1 RON2 block)
O=S(=O)(c1cccs1)N1CCN(c2ccnc3cc(Cl)ccc23)CC1	FMDV inh inconclusive
Cc1cccc(NC(=O)c2ccc(N3C(=O)C4C5C=CC(C6CC56)C4C3=O)cc2)c1 (centres undefined)	FMDV inh 25.1µM
Cc1cccc(NC(=O)c2sc(-n3nc(C)c(CCC(C)C)c3C)nc2C)c1C	none (no result: AmpC inh no detg, AMA1 RON2 block)
O=C(CCc1ccccc1)NCc1ccncc1	none
O=C1c2ccccc2NC(c2ccc(-c3ccc(C(F)(F)F)cc3)o2)N1O (centres undefined)	none (no result: Sm TGR inh, AmpC inh detg, AMA1 RON2 block)
COc1ccc(CNC(=O)C(C)N2C(=O)NC(c3ccccc3)(c3ccccc3)C2=O)cc1 (centres undefined)	none
Cc1ccc(S(=O)(=O)NC(=O)NC2=NC(C)(C)N(c3ccc(Cl)c(Cl)c3)C(N)=N2)cc1	none (no result: Sm TGR inh, AmpC inh detg, AmpC inh no detg)
Cc1ccccc1C(=O)NCCc1sc(-c2ccc(Cl)cc2)nc1C	none (no result: AmpC inh no detg, AMA1 RON2 block)
CSc1ccc2cc(CNCc3ccccc3F)c(N3CCCC(CO)C3)nc2c1 (centres undefined)	none (no result: Sm TGR inh, AmpC inh detg, AmpC inh no detg, AMA1 RON2 block)
COC(=O)[C@]1(CC(C)C)N[C@H](c2ccc(-c3ccc(F)cc3)c(OC)c2)[C@@H]2C(=O)N(C)C(=O)[C@@H]21	Sm TGR inh 20µM
O=C(CNCc1cccs1)Nc1ccc(N2CCCCCC2)cc1	AMA1 RON2 block 35.5µM
CN(C)CCCNC(=O)C(=O)NCC(c1ccc2c(c1)OCO2)N1CCOCC1 (centres undefined)	none (no result: AmpC inh no detg, AMA1 RON2 block)
O=C(NCc1ccco1)C(c1ccncc1)N(CCC1=CCCCC1)C(=O)Cn1nnc2ccccc21 (centres undefined)	Sm TGR inh 44.7µM, AmpC inh detg inconclusive
C=CCNc1nc2c(c(=O)n(C)c(=O)n2C)n1CCCCCC	FMDV inh 14µM, AmpC inh detg inconclusive
COc1cc(/C=C2/SC(=O)N(CC(=O)N3CCCC3)C2=O)ccc1Oc1ccc([N+](=O)[O-])cn1	FMDV inh 31.6µM
CC(=O)c1cccc(NC(=S)NC2CC2)c1	Sm TGR inh 39.8µM
CN(C)S(=O)(=O)c1cccc(-n2sc3ccccc3c2=O)c1	Sm TGR inh inconclusive, AmpC inh no detg 35µM
Cc1ccc2c(c1)-c1c(cnn1CC(=O)NC(C)CCc1ccco1)CO2 (centres undefined)	Sm TGR inh inconclusive, AmpC inh detg inconclusive
CC(C)(C)C(=O)C(Oc1ccc(Cl)cc1)n1cncn1 (centres undefined)	none (no result: Sm TGR inh, AmpC inh detg, AmpC inh no detg)
O=C(COc1ccc(S(=O)(=O)N2CCCCC2)cc1)N1CCN(Cc2ccccc2)CC1	Sm TGR inh 28µM
CCOc1ccc(CN(C)C(=O)c2ccc(S(=O)(=O)N(C)c3ccccc3OC)cc2)cc1	FMDV inh 22µM
CCOC(=O)c1ccc(NC(=O)CSc2nc3cccnc3n2C)cc1	FMDV inh 15.8µM
Oc1c(C(c2ccc(F)cc2)N2CCCC2)sc2nc(-c3ccco3)nn12 (centres undefined)	none (no result: AmpC inh no detg, AMA1 RON2 block)
O=C(O)CN1C(=O)/C(=C/C=C/c2ccccc2)SC1=S	AmpC inh detg inconclusive
COc1ccc(OC)c(-c2noc(N3CCN(c4ccc(Cl)cc4)CC3)n2)c1	none (no result: AmpC inh no detg, AMA1 RON2 block)
COc1ccc(/C=C2\Sc3ccc(C(=O)N4CCN(Cc5ccccc5)CC4)cc3N(C)C2=O)cc1OC	FMDV inh 13µM
Cc1ccc(-n2c(SCC(N)=O)nc3c(c2=O)C2(CCCC2)Cc2ccccc2-3)cc1	FMDV inh 22µM
C=CCn1c(SCC(=O)N2CCc3ccccc3C2)nc2sc(C)cc2c1=O	FMDV inh 22.4µM
COc1ccccc1C(=O)N(c1ccc(C)cc1)S(=O)(=O)c1ccc(Cl)cc1	none (no result: AmpC inh no detg, AMA1 RON2 block)
Nc1nc(Sc2ccc([N+](=O)[O-])cc2[N+](=O)[O-])n[nH]1	Sm TGR inh 32µM
